Pf growth 96h – P. falciparum growth inhibition at 96 hour, primary screen for plastid delayed-death inhibitors. 320,000 tested, 6.9% active. P. falciparum luciferase reporter growth, 96 h. Potency, µM (top dose mostly 28.7 µM), actives largely listed as inhibitors
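Readout is luminescence from an integrated firefly luciferase in P. falciparum. Red cells, 2% hematocrit and 0.05% parasitemia final, were cultured with compound through two parasite generations (96 hours) at 37 C, 5% CO2.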
CHX counter – affects cycloheximide protein synthesis inhibition readout, counter-screen | cell reporter, cycloheximide protein synthesis inhibition counterscreen | max response, % | 300,000 tested, 12% active | AID 2314; in the data active means max response mostly above about 13%, no sharp cut-off; inactive means mostly below about 14%; further: read at 38.3 µM for the half of the compounds with a filed dose
Pf growth 48h – P. falciparum growth inhibition at 48 hours (one generation). P. falciparum luciferase growth in erythrocytes, 48 h. Potency, µM (top dose mostly 28.7 µM), usual class: inhibitors. 310,000 tested, 5.9% active. AID 504832
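Erythrocytes infected with P. falciparum carrying an integrated firefly luciferase reporter (2% hematocrit, 0.1% parasitemia final) were exposed to compounds in RPMI 1640 with 0.5% Albumax at 37 C, 5% CO2. Growth inhibition was scored as reduced luminescence.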
Shiga inhibitor – Shiga toxin inhibition. Vero cells, Shiga toxin protein synthesis inhibition reporter. inhibition, % at 38.7 µM. 290,000 tested, 9.2% active. AID 2315; in the data active means inhibition mostly above about 28%, no sharp cut-off; inactive means mostly below about 43%
Large screens that a line does not name were inactive. Sampled rows, rich in hits. Any-hit rate of the full collection: about 21%. Unless noted, the call rests on the fitted dose curve; in most records, active means well fitted inhibition curve with a large enough effect; inconclusive means small, poorly fitted or top-dose-only effect, or another doubt; inactive means no such curve, though single readings can be large or run the other way.

COc1ccc(C(CNC(=O)C(CCSC)NC(=O)c2ccccc2Cl)N2CCOCC2)cc1 (configuration not stated)	none (no result: CHX counter, Shiga inhibitor)
O=c1c2c3nc4ccccc4nc3n(-c3ccc4c(c3)OCCO4)c2ncn1CC1CCCO1 (configuration not stated)	Pf growth 48h inconclusive
COc1ccccc1C(=O)Nc1cc(-c2ccc(C)cc2)no1	CHX counter 25, Shiga inhibitor 83
O=C(Cc1c(F)cccc1Cl)Nc1ccon1	none (no result: Pf growth 96h)
COc1ccc2c(CN3CC=C(c4ccccc4)CC3)cc(=O)oc2c1	Pf growth 96h inconclusive, CHX counter 29, Pf growth 48h inconclusive
CC(=O)c1cccc(OCCCOc2cccc3cccnc23)c1	Pf growth 96h inconclusive, CHX counter 18.6
CSc1nn2c(C(F)(F)F)cc(C(F)(F)F)nc2c1C(=O)O	none
O=C(CC(=O)N/N=C\c1c(Cl)cccc1Cl)NCc1ccccc1	Pf growth 96h 1µM
Cc1cccnc1CCNC(=O)CCc1nnc(-c2ccccc2)o1	none
O=Nc1c(O)n(Cc2ccccc2)c2ccccc12	none
Cc1cnc(NC(=O)c2cc3c(C)nn(Cc4ccccc4Cl)c3s2)s1	Pf growth 96h 13µM, Pf growth 48h 7.4µM
Cc1ccccc1C(=O)NNC(=O)CSc1nc2ccccc2c(=O)[nH]1	none
O=C(Nc1ncccc1O)c1ccc(Cl)c(S(=O)(=O)N2CCCCCC2)c1	Pf growth 96h inconclusive (no result: CHX counter, Shiga inhibitor)
CO[C@@H]1O[C@@H]2COC(c3ccccc3)O[C@@H]2[C@@H](OC)[C@@H]1O (some centres not stated)	Pf growth 96h inconclusive
Cc1cc(C)nc(N/N=C2/CCCC/C2=C\c2ccccc2)n1	Pf growth 96h inconclusive, Pf growth 48h inconclusive
Cc1ccc(N(C(=O)CNC(=O)c2ccco2)C(C(=O)NC2CCCC2)c2cccnc2)cc1F (configuration not stated)	none
NC(=O)CSc1ncnc2c1oc1ccccc12	none (no result: Pf growth 48h)
Cc1cc(N/C=C/C(=O)c2cccc3ccccc23)no1	none (no result: Pf growth 96h)
CCn1cc(Cl)c(C(=O)Nc2ccccc2C(N)=O)n1	Pf growth 96h 13µM, CHX counter 29
COc1ccc(NC(=O)C(C)NS(=O)(=O)c2ccccc2)cc1Cl (configuration not stated)	none (no result: Pf growth 96h)
CC(=O)Nc1ccc(N2CC(C)(C)C2=O)cc1	none
COc1ccc(C(CNC(=O)CCNC(=O)c2ccccc2Cl)N2CCCC2)cc1 (configuration not stated)	Pf growth 96h inconclusive (no result: CHX counter, Shiga inhibitor)
Cc1ccc(Sc2ncnc3onc(C)c23)cc1	Pf growth 96h inconclusive, Pf growth 48h inconclusive
CCN(Cc1cc(=O)oc2cc(C)ccc12)c1ccccc1	Pf growth 96h inconclusive, Pf growth 48h inconclusive
Cc1noc2ncnc(Sc3ccc(Cl)cc3)c12	none
Cc1ccc(OCCOCCOc2cccc3cccnc23)c(Br)c1	none
Cc1nc2scc(C)n2c(=O)c1S(=O)(=O)Nc1ccc(OC(F)(F)F)cc1	none
N#C/C(=C\c1cccnc1)c1nc2c(s1)CCCC2	CHX counter 44, Shiga inhibitor 156
Cc1ccccc1Cn1cc(NC(=O)CCCn2nc([N+](=O)[O-])cc2C)cn1	none
COc1ccc(/C=C2\C(=O)NCC(=O)N2Cc2ccccc2)cc1	none
COc1cc(C)cc(CN2CC=C(c3ccccc3)CC2)c1O	Pf growth 96h inconclusive, Pf growth 48h 1.2µM
CCCCNC(=O)c1onc(CSc2cccc(C)c2)c1C(=O)O	none
CSc1nc(C(=O)N2CCCC(Nc3ccc(C)c(C)c3)C2)cs1 (configuration not stated)	none
COC(=O)c1ccc(NC(=O)C2CCN(C(=O)Nc3ccccc3)CC2)cc1	Pf growth 96h 4.7µM, Pf growth 48h inconclusive (no result: CHX counter, Shiga inhibitor)
CCN1CCN(C(=O)CCCn2c(C)c3cnn(-c4ccccc4)c(=O)c3c2C)CC1	Pf growth 96h 2.6µM (no result: Pf growth 48h)
O=C(NCC1COc2ccccc2O1)c1ccc(Cl)cc1 (configuration not stated)	CHX counter 16
CC[C@]1(c2ccccc2C)ON(c2ccccc2C(F)(F)F)C1=O	Pf growth 96h inconclusive, Pf growth 48h 2.6µM (no result: CHX counter, Shiga inhibitor)
COc1cccc(C(NC(C)=O)c2ccc3cccnc3c2O)c1 (configuration not stated)	Pf growth 48h inconclusive
CSc1nnc(-c2ccc(Cl)cc2Cl)o1	CHX counter 52 (no result: Pf growth 96h)
CCn1c(=O)n(CC)c2cc(N3CCCC3)c(NC(=O)c3cc(Br)ccc3OC)cc21	Pf growth 96h inconclusive, Pf growth 48h 9.28µM
CC(C)Cc1nnc(NC(=O)CCC(=O)N2CC(C)CC(C)C2)s1 (configuration not stated)	Pf growth 96h inconclusive
CCCC(=O)NC(c1ccc(OC)cc1)c1ccc2cccnc2c1O (configuration not stated)	Pf growth 96h inconclusive, Pf growth 48h 1.3µM
CCN(CC)S(=O)(=O)c1ccc2oc(Nc3ccc(OC)cc3)nc2c1	Pf growth 96h inconclusive, Pf growth 48h inconclusive
CC(C)CCNC(=O)c1cc(C(=O)c2cc(F)ccc2O)cn(CCC(C)C)c1=O	Pf growth 96h inconclusive, Pf growth 48h 1.5µM
CC(C)C(=O)NC(c1ccccc1)c1cc([N+](=O)[O-])c2cccnc2c1O (configuration not stated)	Pf growth 96h 0.37µM
Cc1noc2ncnc(Sc3c(Cl)cccc3Cl)c12	Pf growth 96h 2.33µM (no result: Pf growth 48h)
CCCCC(=O)NC(c1ccccc1)c1ccc2cccnc2c1O (configuration not stated)	Pf growth 96h inconclusive, Pf growth 48h inconclusive
CC1CN(C(=O)COC(=O)c2ccc(Cl)c(S(=O)(=O)N3CCCCC3)c2)CC(C)O1 (configuration not stated)	none
Cc1ccc(-c2nnn(CC(=O)N(c3ccc4c(c3)OCCO4)C(C(=O)NCC3CCCO3)c3ccc(F)cc3)n2)o1 (configuration not stated)	Pf growth 96h inconclusive, Pf growth 48h inconclusive
CC(C)(C)OC(=O)N1CCC(c2c(C(=O)N3CCN(C(=O)c4ccco4)CC3)cnn2-c2ccc(F)cc2F)CC1	Pf growth 48h 9.28µM
CCn1cc(C(=O)NC2CC3CCC2C3)c(=O)c2ccc(C)nc21 (configuration not stated)	Pf growth 96h 5.22µM
O=C(CCC1CCCCC1)NNC(=O)c1cnccn1	Pf growth 96h inconclusive, Pf growth 48h 13.1µM
Cc1ccc(C)c(N2CC(C(=O)O)CC2=O)c1 (configuration not stated)	none
CCOc1cc(/C=N/O)ccc1OCc1ccc([N+](=O)[O-])cc1	Shiga inhibitor 37.4
NC(=O)c1cc([N+](=O)[O-])ccc1NCc1cnccn1	none (no result: CHX counter, Shiga inhibitor)
CCn1cc(Cl)c(C(=O)Nc2cccc(C(F)(F)F)c2)n1	Pf growth 96h 2.6µM, CHX counter 32, Shiga inhibitor 58
CCC(=O)NC(c1ccccc1OC)c1ccc2cccnc2c1O (configuration not stated)	Pf growth 48h 4.1µM
CCn1cc(C2=NC(c3ccccc3)CO2)c2ccccc21 (configuration not stated)	none
C=CCN(C(=O)CCC(=O)Nc1cc(C)on1)C(C(=O)NC(C)(C)CC)c1cccc(OC)c1OC (configuration not stated)	none
CC(=O)c1ccc(NC(=O)c2cc(C)nc3ccccc23)cc1	Pf growth 96h inconclusive, CHX counter 28
CC(=O)Nc1sc(C)c(C)c1C(=O)OCC(=O)NCc1ccc(F)cc1	Pf growth 48h inconclusive (no result: CHX counter, Shiga inhibitor)
O=C(Nc1ccc2oc(-c3ccccc3)nc2c1)c1ccncc1	Pf growth 96h inconclusive

Source: PubChem
